{"source": "PubChem BioAssay AID1851", "about": "(National Center for Advancing Translational Sciences (NCATS), 2009)", "note": "Several values for one entry are separate records, joined by “and”; a condition that tells them apart may be missing. Identical values can stand only once. The campaign covered roughly 16,000 compounds. About 5,100 (32%) were called active. Not shown: some 25% with an inconclusive outcome. The list shows a part of the results. Values without a mark were called inactive. The call rests on the fitted dose curve; in most records, active means well fitted curve in the direction sought with a large enough effect; inconclusive means small, poorly fitted or top-dose-only effect, or effect the other way; inactive means no such curve, though single readings can be large or run the other way. On the % scale 0 is the no-effect control and ±100 the full control effect.", "data": [{"biological_target": "Cytochrome P450 3A4 (Homo sapiens) (UniProt P08684)", "sequence (P08684 whole entry, looked up)": "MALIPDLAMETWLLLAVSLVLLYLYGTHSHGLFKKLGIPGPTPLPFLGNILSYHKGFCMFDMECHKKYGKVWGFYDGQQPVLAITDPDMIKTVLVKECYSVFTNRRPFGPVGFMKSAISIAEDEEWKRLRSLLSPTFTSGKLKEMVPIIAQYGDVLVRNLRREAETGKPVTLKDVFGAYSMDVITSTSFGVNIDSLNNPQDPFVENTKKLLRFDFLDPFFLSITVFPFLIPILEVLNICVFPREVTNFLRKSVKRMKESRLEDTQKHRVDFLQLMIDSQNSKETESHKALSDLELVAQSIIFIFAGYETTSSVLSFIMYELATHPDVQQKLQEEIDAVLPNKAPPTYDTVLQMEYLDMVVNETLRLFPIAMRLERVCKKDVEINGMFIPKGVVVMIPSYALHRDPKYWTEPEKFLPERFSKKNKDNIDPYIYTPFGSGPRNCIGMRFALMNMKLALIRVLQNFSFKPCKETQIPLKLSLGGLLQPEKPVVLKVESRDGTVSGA", "experiment": "Cytochrome panel assay with activity outcomes", "conditions": "recombinant CYP, pro-luciferin dealkylation, luminescence, p450-cyp3a4; series mostly up to 57.1 µM", "values": [{"compound": "Cc1cccn2c(=O)c(C=NCc3ccco3)c(Nc3ccc(SC(F)F)cc3)nc12", "AC50": "inactive"}, {"compound": "O=C(O)C[n+]1ccccc1", "activity, negative = inhibition": "-14.8% [at 11.4 µM]"}, {"compound": "Cc1ccccc1N1CCN(S(=O)(=O)C[C@@]23CC[C@H](C[C@H]2NC(=O)[C@@H](N)CCS(C)(=O)=O)C3(C)C)CC1", "AC50": "3.16 µM (active)"}, {"compound": "NS(=O)(=O)c1cc(Br)c(N=Nc2ccc(O)c3ncccc23)c(Br)c1", "activity, negative = inhibition": "-8.46% [at 11.4 µM]"}, {"compound": "Cc1ccc(NC(=O)CCc2ccc(S(=O)(=O)NC3CCCCC3)cc2)cc1", "AC50": "0.891 µM (active)"}, {"compound": "Cc1nc2cnc(Oc3cccc(Cl)c3)nc2n(C2CC2)c1=O", "AC50": "inactive"}, {"compound": "Cc1ccccc1OCC(O)Cn1c(NCc2ccccc2)nc2c1c(=O)[nH]c(=O)n2C", "note": "(configuration not stated)", "AC50": "11.2 µM (active)"}, {"compound": "Cc1ccc(Cc2cnc(NC(=O)c3cccs3)s2)cc1", "AC50": "7.94 µM (active)"}, {"compound": "Cc1cccc(N(C)S(=O)(=O)c2ccc3[nH]c(=O)c(=O)[nH]c3c2)c1", "AC50": "14.1 µM (active)"}, {"compound": "N[C@H](C(=O)O)c1ccc(C(=O)O)cc1", "AC50": "inactive"}, {"compound": "O=C(Nc1cccc2ccccc12)c1cn(-c2ccccc2)nc1-c1cccs1", "AC50": "7.94 µM (active)"}, {"compound": "CC(=O)OC1CCC(OC(C)=O)c2c1n([O-])c(C)c(C)[n+]2=O", "note": "(configuration not stated)", "AC50": "inactive"}, {"compound": "CNc1nc(Cl)nc(NC(C)(C)C)n1", "AC50": "inactive"}, {"compound": "Nc1nc(Cl)cc(N2CCOCC2)n1", "AC50": "inactive"}, {"compound": "NCCCc1c(-c2ccccc2)nc(N)[nH]c1=O", "activity, negative = inhibition": "1.03% [at 11.4 µM]"}, {"compound": "CN(Cc1ccco1)c1cc(-c2cccnc2)ncn1", "AC50": "3.16 µM (active)"}, {"compound": "CC(C)=CCC/C(C)=C/CO/N=C1/C[C@@H](O)[C@@H](O)[C@@H]2[C@@H]3C(=O)N(Cc4ccccc4)C(=O)[C@H]3CC[C@@H]12", "activity, negative = inhibition": "-7.78% [at 11.4 µM]"}, {"compound": "COc1cc(CNCCc2c[nH]c3ccccc23)ccc1OCc1ccccc1F", "AC50": "7.08 µM (active)"}, {"compound": "CN(CCc1ccccn1)c1ccc2c(c1)C(=O)c1ccccc1-2", "AC50": "3.16 µM (active)"}, {"compound": "CCOC(=O)N/N=C1/C[C@@H](O)[C@@H](O)[C@@H]2[C@@H]3C(=O)N(Cc4ccccc4)C(=O)[C@H]3CC[C@H]12", "activity, negative = inhibition": "-22% [at 11.4 µM]"}, {"compound": "Cc1ccc(-c2nn(C)c(=O)c3ccccc23)cc1CNC(=O)Cn1nc(-c2ccccc2)c2ccccc2c1=O", "activity, negative = inhibition": "-27.5% [at 11.4 µM]"}, {"compound": "Cc1cc(NC(=O)c2cc(C(C)C)on2)no1", "AC50": "inactive"}, {"compound": "COc1ccc(O[C@H]2C=C[C@@H](c3ccccc3)O[C@H]2COC(=O)CC/C(C)=N\\O[C@@H](C)c2cn([C@H](CO)Cc3ccccc3)nn2)cc1", "AC50": "3.98 µM (active) and 5.01 µM (active)"}, {"compound": "CN(C)c1ccc(-c2cncnc2NCc2cccs2)cc1", "AC50": "0.794 µM (active)"}, {"compound": "COc1cccc(CNC(=O)CCNC(=O)Cn2ccc3ccccc3c2=O)c1", "AC50": "14.1 µM (active)"}, {"compound": "CC(=O)OC[C@@H]1O[C@@H](O/N=C2/C[C@@H](O)[C@@H](O)[C@@H]3[C@H]4C(=O)N(c5ccc(F)cc5F)C(=O)[C@@H]4CC[C@H]23)[C@H](OC(C)=O)[C@H](OC(C)=O)[C@@H]1OC(C)=O", "activity, negative = inhibition": "-23.8% [at 11.4 µM]"}, {"compound": "CS(=O)(=O)Nc1cccc(-c2ccc3ncnc(NC4CC4)c3c2)c1", "AC50": "6.31 µM (active)"}, {"compound": "CCCc1nnc(SCC(=O)N2CCCCC2)n1CCCOC", "AC50": "inactive"}, {"compound": "Clc1ccc(-c2csc(N3CCC(c4ccccc4)C3)n2)cc1", "note": "(configuration not stated)", "AC50": "inactive"}, {"compound": "O/N=C/c1ccccc1OCc1ccc(Cl)cc1", "AC50": "12.6 µM (active)"}, {"compound": "Clc1ccc(C(c2nnnn2C2CCCC2)N2CCN(Cc3ccncc3)CC2)cc1", "note": "(configuration not stated)", "AC50": "2 µM (active)"}, {"compound": "COc1ccccc1CNc1cc(-c2cccnc2)ncn1", "AC50": "0.631 µM (active)"}, {"compound": "CCN1C(=O)[C@H]2[C@@H]3[C@H](O)C=CC(=O)[C@H]3CC[C@H]2C1=O", "activity, negative = inhibition": "-12.1% [at 11.4 µM]"}, {"compound": "CCOC(=O)[C@H](CCc1ccccc1)N[C@@H](C)C(=O)N1CCC[C@H]1C(=O)O", "AC50": "inactive"}, {"compound": "Cc1noc(C)c1-c1ccc2ncnc(NC3CCNCC3)c2c1", "AC50": "inactive"}, {"compound": "O=S(=O)(O)CCCc1cccc2ccccc12", "activity, negative = inhibition": "-8.32% [at 11.4 µM]"}, {"compound": "CC(C)NC[C@@H](O)COc1ccc(COCCOC(C)C)cc1", "AC50": "inactive"}, {"compound": "O=P(Cc1cc[n+]([O-])cc1)(c1ccccc1)c1ccccc1", "AC50": "14.1 µM (active)"}, {"compound": "CC(C)OC(=O)C(CC(=O)O)N1CCOCC1", "note": "(configuration not stated)", "AC50": "inactive"}, {"compound": "COc1ccc(C2C(C#N)=C(N)Oc3n[nH]c(C)c32)cc1CN1CCN(c2ccc(F)cc2)CC1", "note": "(configuration not stated)", "AC50": "8.91 µM (active)"}, {"compound": "N#CCCn1c(=O)cnc2cnc(OCc3ccccc3)nc21", "AC50": "inactive"}, {"compound": "Cc1nc2cnc(Oc3ccccc3)nc2n(Cc2cccs2)c1=O", "AC50": "10 µM (active)"}, {"compound": "c1cncc(CNc2ncnc3ccc(-c4ccoc4)cc23)c1", "AC50": "1.58 µM (active)"}, {"compound": "COc1ccc(NC(=O)N2CCCC3(CCN(C(=O)c4ccco4)CC3)C2)cc1", "AC50": "15.8 µM (active)"}, {"compound": "CN(C)C(=O)CCc1nc(-c2ccc(C(C)(C)C)cc2)no1", "AC50": "inactive"}, {"compound": "COc1cccc([C@H](O)Cn2cc(-c3ccc(CON=C(C)C)cc3)nn2)c1", "activity, negative = inhibition": "-19.8% [at 11.4 µM]"}, {"compound": "CCOC(=O)C1=C(C)Nc2ncnn2C1c1cccnc1", "note": "(configuration not stated)", "AC50": "11.2 µM (active)"}, {"compound": "CCN1C(=O)[C@H]2[C@H]3[C@H](O)[C@H](O)C/C(=N/OCC[C@H]4C=C[C@H](OC(C)=O)[C@@H](COC(C)=O)O4)[C@@H]3CC[C@@H]2C1=O", "activity, negative = inhibition": "-18.6% [at 11.4 µM]"}, {"compound": "COc1ccc(-c2c(C)oc3c(CN4CCN(CCO)CC4)c(O)ccc3c2=O)cc1OC", "activity, negative = inhibition": "-0.572% [at 11.4 µM]"}, {"compound": "COc1ccc(C(=O)N2CCC[C@@]3(CCN(c4cccc(-c5ccccc5)c4)C3)C2)cc1", "AC50": "3.16 µM (active)"}, {"compound": "COc1ccc(/C=C(/NC(C)=O)C(=O)O)cc1", "activity, negative = inhibition": "4.62% [at 2.29 µM]"}, {"compound": "COc1cccc(Nc2ncc3nc(-c4cccs4)c(=O)n(Cc4cccs4)c3n2)c1", "AC50": "inactive"}, {"compound": "CS(=O)(=O)Nc1cccc(-c2cncnc2NCc2ccccc2)c1", "AC50": "0.631 µM (active)"}, {"compound": "COc1ccc(-n2c(=O)cnc3cnc(OC)nc32)cc1", "AC50": "inactive"}, {"compound": "O=C(NC(=S)N(Cc1ccccc1)Cc1ccccc1)c1ccccc1F", "AC50": "15.8 µM (active)"}, {"compound": "O=C(NCCN1CCN(Cc2ccccc2)CC1)C1CC(=O)N(C2CCCC2)C1", "note": "(configuration not stated)", "AC50": "inactive"}, {"compound": "COc1cccc(N2CCN(C(=S)Nc3cccc(C)c3)CC2)c1", "AC50": "3.55 µM (active)"}, {"compound": "O=C(C(Cc1ccccc1)N1C(=O)C2C3CCC(C3)C2C1=O)N1CCCCC1", "note": "(configuration not stated)", "AC50": "12.6 µM (active)"}, {"compound": "Cc1ccc(N=CC2=C(O)CC(c3ccco3)CC2=O)cc1", "note": "(configuration not stated)", "AC50": "inactive"}, {"compound": "Clc1ccc(Cl)c(OCc2cc(-c3ccccc3Cl)on2)c1", "AC50": "inactive"}, {"compound": "CCN(C1CCCCC1)S(=O)(=O)c1ccc(S(=O)(=O)NCc2ccncc2)cc1", "AC50": "7.08 µM (active)"}, {"compound": "O=C(NCCc1ccccc1)N1c2ccccc2Sc2ccccc21", "AC50": "14.1 µM (active)"}, {"compound": "CN(C)[C@@H]1C(=O)C(C(N)=O)=C(O)[C@]2(O)C(=O)C3=C(O)c4c(O)ccc(Cl)c4[C@H](O)[C@H]3C[C@@H]12", "AC50": "inactive"}, {"compound": "Cc1cccc(CNc2ncnc3ccc(-c4cccc(C#N)c4)cc23)c1", "AC50": "inactive"}, {"compound": "CC(C)N=c1scc(-c2ccco2)n1/N=C/c1ccc(O)c(O)c1", "AC50": "12.6 µM (active)"}, {"compound": "C=CC1=C[C@@H](O)C2OC2C12OCCCO2", "note": "(some centres not stated)", "activity, negative = inhibition": "-4.04% [at 11.4 µM]"}, {"compound": "COCC(=O)N1CCC2(CCN(Cc3ccccc3)CC2)CC1", "AC50": "inactive"}, {"compound": "Cc1cnn(-c2cc(N/N=C/c3ccccc3)ncn2)c1", "AC50": "inactive"}, {"compound": "Cc1noc(C)c1-c1cncnc1NC1CC1", "AC50": "7.94 µM (active)"}, {"compound": "CC(/C=N/NC(=O)Cc1cccs1)=C\\c1ccco1", "activity, negative = inhibition": "1.99% [at 2.29 µM]"}, {"compound": "CC(C)C[C@H](NC(=O)[C@@H](O)[C@@H](N)Cc1ccccc1)C(=O)O", "AC50": "inactive"}, {"compound": "Cc1ccccc1C(C(=O)NCc1ccccc1)N(Cc1ccco1)C(=O)c1ccccn1", "note": "(configuration not stated)", "AC50": "3.16 µM (active)"}, {"compound": "CC(=O)OC[C@H]1O[C@@H](O/N=C2/[C@H]3O[C@@H]3[C@@H](O)[C@H]3[C@H]2CCn2c(=O)n(-c4ccccc4)c(=O)n23)[C@H](OC(C)=O)[C@@H](OC(C)=O)[C@@H]1OC(C)=O", "activity, negative = inhibition": "-17.4% [at 11.4 µM]"}, {"compound": "CCC(=O)Nc1cc2c(cc1C(=O)c1ccccc1)OCCO2", "activity, negative = inhibition": "-4.4% [at 2.29 µM]"}, {"compound": "CC(=O)c1ccc(-n2c(CCC(=O)O)ccc2-c2cccs2)cc1", "AC50": "inactive"}, {"compound": "CCC(CC)C(=O)NCCN1CCN(C(=O)C(CC)CC)CC1", "activity, negative = inhibition": "2.98% [at 2.29 µM]"}, {"compound": "NS(=O)(=O)c1cccc2c1c([N+](=O)[O-])cc1[nH]c(=O)c(=O)[nH]c12", "AC50": "inactive"}, {"compound": "NCCCCNCCCN", "AC50": "inactive"}, {"compound": "NCCSCCc1ccccc1", "activity, negative = inhibition": "-8.42% [at 11.4 µM]"}, {"compound": "Cc1ccc(NC(=O)N(Cc2ccco2)C(C)c2ccco2)cc1C", "note": "(configuration not stated)", "AC50": "3.16 µM (active)"}, {"compound": "CN(Cc1ccco1)c1ncnc2ccc(-c3ccccc3C(F)(F)F)cc12", "AC50": "15.8 µM (active)"}, {"compound": "C[C@@H](C(=O)Nc1ccc2ccccc2c1)[C@@H]1C[C@@]1(C)[C@@H](NC(=O)c1ccncc1Cl)c1ccccc1", "AC50": "10 µM (active)"}, {"compound": "COc1ccc2[nH]cc(CCNc3ncncc3-c3cccc(NS(C)(=O)=O)c3)c2c1", "AC50": "0.398 µM (active)"}, {"compound": "O=c1c(-c2ccc(F)cc2)nc2cnc(N3CCNCC3)nc2n1C1CC1", "AC50": "15.8 µM (active)"}, {"compound": "COc1ncc2nc(-c3cc(F)cc(F)c3)c(=O)n(-c3ccccc3)c2n1", "AC50": "inactive"}, {"compound": "O=C1CC(=O)C(n2cncn2)C(c2cccc(Cl)c2)C1", "note": "(configuration not stated)", "AC50": "0.501 µM (active)"}, {"compound": "Cc1nc2c(C)cccn2c1/C(O)=C1\\C(=O)C(=O)N(CCN2CCOCC2)C1c1cccs1", "note": "(configuration not stated)", "AC50": "inactive"}]}]}
